# Assay outcomes (PubChem BioAssay)
# B2AR arrestin: beta2AR (human) beta-arrestin recruitment activity | P07550 | beta-arrestin recruitment to beta2AR, cell-based reporter | Potency, µM (doses to about 46.1 µM), without a hit: top-dose activation, actives largely listed as activators | 0.02% of 330,000 active | AID 492947;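 further: potency means the concentration at half of the fitted maximal effect; 0% = DMSO controls and full agonism = EC100 isoproterenol or metaproterenol; nearly all actives have a fitted effect of over 65% in size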
# RORgamma inh: ROR gamma (mouse) transcription inhibition; Drosophila S2 Gal4-RORgamma UAS-luciferase reporter, 20 h; Potency, µM (top dose mostly 53.6 µM), for the others: top-dose activity change, negative = inhibition, most hits filed as inhibitors; 5.4% of 310,000 active; AID 2551; further: potency means the concentration at half of the fitted maximal effect; nearly all actives have a fitted effect of over 60% in size
# Target sequence (P51450 whole entry, looked up, the tested form may be a part): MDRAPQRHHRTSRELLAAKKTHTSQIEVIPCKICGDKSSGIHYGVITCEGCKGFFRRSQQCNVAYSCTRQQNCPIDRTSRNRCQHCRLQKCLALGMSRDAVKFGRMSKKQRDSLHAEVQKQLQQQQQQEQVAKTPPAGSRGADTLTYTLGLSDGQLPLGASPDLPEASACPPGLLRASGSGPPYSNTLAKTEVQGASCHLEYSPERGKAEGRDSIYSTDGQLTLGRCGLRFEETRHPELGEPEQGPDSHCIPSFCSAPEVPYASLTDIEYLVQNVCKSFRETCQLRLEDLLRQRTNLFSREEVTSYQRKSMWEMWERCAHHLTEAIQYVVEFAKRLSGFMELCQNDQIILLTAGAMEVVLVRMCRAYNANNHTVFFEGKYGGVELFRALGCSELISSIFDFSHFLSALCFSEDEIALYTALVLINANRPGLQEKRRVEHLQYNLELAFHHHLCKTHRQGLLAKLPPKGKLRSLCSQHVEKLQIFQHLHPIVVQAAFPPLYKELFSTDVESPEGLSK
#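 Schneider cells (Drosophila), stable Gal4 DBD–ROR gamma + UAS-luc; 1 hr cmpd preincubation; Cu2+ induction 700 uM final; 20 hr ambient; luminescence.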
# TSHR antagonist: blocks TSH signaling through the human TSH receptor | AID 504810 | P16473 | 0.2% of 330,000 active | activity change, negative = inhibition, % at 11.5 µM | TSHR-expressing cells, TSH-stimulated cAMP HTRF, 2 h; stronger effect = lower value;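 active means activity change below a set negative limit, meaning inhibition stronger than a set level, cut at about -70% in these data; inconclusive means activity change between two set negative limits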
#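 TSHR-expressing cells were treated with compounds, then stimulated with TSH at EC80 (4nM final) for 2 hours at 37 deg C. Cellular cAMP was measured by HTRF competition between lysate cAMP and cAMP-d2 for a cryptate-labelled anti-cAMP antibody.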
# VP16 counter: inhibits Gal4-VP16 luciferase reporter, ROR gamma counter-screen; Drosophila S2 Gal4-VP16 UAS-luciferase, luminescence, 20 h; Potency, µM (highest dose often 53.6 µM), for the others: top-dose activity, negative = inhibition, usual class: inhibitors; 3.5% of 310,000 active;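 further: Gal4-VP16 expression switched on by copper sulfate through the metallothionein promoter; potency means the concentration at half of the fitted maximal effect; nearly all actives have a fitted effect of over 50% in size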
# ELG1 repair inh: blocks ELG1-dependent DNA repair in HEK293T cells; HEK293T ELG1-luciferase reporter, luminescence, 16 h; DNA damage induced by 5-fluorouridine; Potency, µM (titrated, usually from 46.1 µM), for inactives: at the highest dose activity change, negative = inhibition, actives largely listed as inhibitors; 2.3% of 330,000 active; AID 504467; further: potency means the concentration at half of the fitted maximal effect; nearly all actives have a fitted effect of over 55% in size
#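 Cells (2,000 per well) received 5-fluorouridine plus test compound or DMSO and were incubated 16 hr at 37 °C, 5% CO2. Luciferase activity was read by luminescence 30 min after ONE-Glo addition; signal suppression marked inhibition of damage-induced ELG1 function.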
# The depositor's hits bear a star; ? = inconclusive; nt = no result given; [ ] = remark or other dose. In the library only some 7.5% were active in any assay of this set; here they are far more common. Unless noted, the call rests on the fitted dose curve; in most records, active means well fitted curve in the direction sought with a large enough effect; inconclusive means small, poorly fitted or top-dose-only effect, or another doubt; inactive means no such curve, though single readings can be large; an effect the other way counts as inactive or inconclusive. Unless noted, on the % scale 0 is the no-effect control and ±100 the full control effect.
SMILES,B2AR arrestin,RORgamma inh,TSHR antagonist,VP16 counter,ELG1 repair inh
CNC(=O)c1[nH]cnc1C(=O)Nc1cccc(OC)c1,0.0%,7.08µM*,1.7,14.1µM*,?
CCCN(C(=O)COC(=O)C12CCC(=O)N1c1ccccc1S2)c1c(N)n(Cc2ccccc2)c(=O)[nH]c1=O (stereo not given),-0.3%,-9.9%,-1.4,1.3%,-0.5%
O=C(Nc1nc2ccccc2n1CCN1CCCCC1)C1CCCCC1,-0.2%,2µM*,-1.7,7.08µM*,4.2%
CC(C)(C)c1cccc(Cn2nnc3ccccc32)c1O,-0.1%,nt,-76.5*,nt,9.0%
CNS(=O)(=O)c1cccc(C(=O)NCC(c2ccco2)N(C)C)c1 (stereo not given),0.0%,-2.5%,-2.4,-12.1%,-2.2%
CCOC(=O)c1[nH]c(C)c(C(=O)NCC2CCCO2)c1C (stereo not given),0.3%,31.4%,30.4,21.7%,0.731µM*
Cc1c(C(=O)N2CCN(S(=O)(=O)c3ccc(F)cc3)CC2)oc2ccccc12,-0.1%,nt,5.0,nt,-13.6%
S=c1[nH]nc([C@@H]2C[C@H]2c2ccccc2)n1-c1ccccc1Cl,4.5%,1.41µM*,-9.3,10µM*,-3.6%
c1ccc(C2CC(c3ccccc3)C(c3ccccc3)N2)cc1 (stereo not given),-0.7%,19.3%,6.2,1.3%,0.3%
COc1ccc(-c2csc(NCc3ccco3)n2)cc1C,0.1%,?,-19.1,-24.8%,?
COc1ccc2c(c1)C(=O)[C@H](OC(=O)NCc1ccco1)[C@@H](c1ccc(OC)c(Br)c1)O2,nt,-4.6%,nt,6.6%,nt
COCCn1c(SCC(=O)N2CCCCCC2)nc2c([nH]c3ccccc32)c1=O,-0.7%,?,-10.8,-2.0%,-16.7%
CC(NCc1ccc(S(N)(=O)=O)cc1)C(=O)Nc1ccc([N+](=O)[O-])cc1Cl (stereo not given),0.1%,6.7%,8.2,-5.2%,23.1µM*
N#CCCN(C(=O)COC(=O)CCc1ccccc1)c1ccccc1,0.1%,11.9%,1.0,-9.2%,7.3%
CCN(CC)S(=O)(=O)c1cccc(NC(=O)Nc2cccc(C(F)(F)F)c2)c1,0.2%,0.8%,-74.2*,-2.1%,13µM*
CCOC(=O)c1c(C)[nH]c(C)c1C(=O)CSc1nc2ccccc2n1CCOC,-0.4%,?,1.3,?,-25.6%
Cc1ccc(Nc2ncnc3sc(C)c(C)c23)cc1C,0.2%,0.1%,-23.3,-1.2%,?
S=C(NCc1cccnc1)Nc1ccc(Oc2ccc(Cl)cc2)cc1,-0.8%,-0.8%,-28.4,?,10.3µM*
O=C(N/N=C\c1ccc([N+](=O)[O-])s1)C1COc2ccccc2O1 (stereo not given),0.4%,3.55µM*,-3.6,2.82µM*,?
COC(=O)C/C=C\[C@@H](C)[C@@H](/C=N\OC[C@@H](O)COCc1ccco1)OC,nt,12.0%[10 µM],nt,-6.8%[10 µM],nt
COc1cccc(-c2nc(CS(=O)(=O)CC(=O)Nc3cc(F)ccc3F)c(C)o2)c1,0.0%,-14.8%,8.2,6.2%,18.3µM*
O=C1CSC(c2cccnc2)N1CCc1ccccn1 (stereo not given),-0.7%,?,16.9,11.2µM*,?
O=C(c1cc(-c2ccccc2Cl)nc2ccccc12)N1CCC1,-0.3%,nt,-1.5,nt,-1.4%
CCC(=O)N(Cc1ccco1)Cc1cc2cccc(C)c2n2nnnc12,0.1%,-6.1%,-4.8,0.4%,10.2%
Cc1ccccc1NC(=O)c1ccc(-n2cncn2)nc1,0.3%,17.8µM*,7.0,-5.6%[0.365 µM],-25.6%
CCn1c(=O)c(C(=O)CN2CCN(Cc3ccc4c(c3)OCO4)CC2)c(N)n(Cc2ccccc2)c1=O,-0.7%,25.3%,-13.0,-1.8%,?
